Assay outcomes as filed in PubChem.
PNC inhibitor: High Content Assay for Compounds that inhibit the Assembly of the Perinucleolar Compartment; PC3M PTB-GFP, PNC prevalence imaging, 16 h; stronger effect = lower value; activity change (PNC), negative = inhibition, % at 10 µM; 140,000 tested, 3.1% active; AID 2417, 2010;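 active means readout at or below -70, meaning at least 70% loss of cells showing the perinucleolar compartment, a nuclear body marking cancer cells; inconclusive means readout between -30 and a set limit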;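 further: plate controls were DMSO wells for no effect and camptothecin positive control wells for full effect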
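Read-out is percentage of cells bearing a perinucleolar compartment, from automated 20x imaging of fixed, Hoechst-stained PC3M PTB-GFP cells. Cells were seeded 4 h, then exposed 16 h to compound (23 nl of library stock) in duplicate plates.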
HTT aggregate: qHTS Multiplex Assay to Identify Dual Action Probes in a Cell Model of Huntington: Aggregate Formation (GFP); PC12 HttQ103-GFP aggregates, Acumen cytometry, 40 h; 220,000 tested, 1.1% active; Potency, µM (titrated, usually from 46.1 µM), for inactives: at the top dose activity change, negative = inhibition, most hits filed as inhibitors; further: potency means the concentration at half of the fitted maximal effect; on the % scale 0 is the no-effect control and ±100 the full control effect; nearly all actives have a fitted effect of over 60% in size
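Multiplexed with ATP-based cell death, this channel scores GFP aggregates in PC12 cells expressing inducible HTTex1-Q103-GFP. Induction used 100 nM tebufenozide; compounds were tested in concentration series.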
HPGD inh: qHTS Assay for Inhibitors of HPGD (15-Hydroxyprostaglandin Dehydrogenase); 15-hydroxyprostaglandin dehydrogenase [NAD(+)] (Homo sapiens), P15428; 150,000 tested, 4.3% active; purified HPGD, NADH fluorescence kinetic, PGE2 substrate; Potency, µM, for the others: at the highest dose activity change, negative = inhibition, usual class: inhibitors; active means well fitted inhibition curve with a large enough effect, not every such curve was filed as active; inconclusive means small, poorly fitted or top-dose-only effect, or another doubt; inactive means no such curve, though single readings can be large or run the other way; further: potency means the concentration at half of the fitted maximal effect; on the % scale 0 is the no-effect control and ±100 the full control effect
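NADH formation kinetics: reaction with 30 uM PGE2 and 1 mM NAD+ (final), 20 nM enzyme, Tris-HCl pH 8 with Tween 20, after 15 min compound preincubation at room temperature. Fluorescence change, last versus first of five reads.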
HTT cytoprotect: qHTS Multiplex Assay to Identify Dual Action Probes in a Cell Model of Huntington: Cytoprotection (ATP) | PC12 HTT-Q103 induced, cytoprotection, ATP luminescence, 40 h | Potency, µM (series often up to 56.4 µM), for inactives: cytoprotection (ATP increase), actives largely listed as activators | 230,000 tested, 0.14% active; further: potency means the concentration at half of the fitted maximal effect; % of control where 0% means no effect; nearly all actives have a fitted effect of over 45% in size
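Quantitative HTS on tebufenozide-induced (100 nM) PC12 cells expressing HTTQ103 exon 1–GFP; compounds tested as a concentration series; survival measured via cellular ATP.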
ALDH1A1 inh: qHTS Assay for Inhibitors of Aldehyde Dehydrogenase 1 (ALDH1A1). Aldehyde dehydrogenase 1A1 (Homo sapiens), P00352. Purified ALDH1A1, NADH fluorescence, propionaldehyde substrate. Potency, µM (series often up to 75.3 µM), for the others: top-dose activity, negative = inhibition, most hits filed as inhibitors. 220,000 tested, 7.3% active; active means well fitted inhibition curve with a large enough effect, not every such curve was filed as active; inconclusive means small, poorly fitted or top-dose-only effect, or another doubt; inactive means no such curve, though single readings can be large or run the other way;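 further: potency means the concentration at half of the fitted maximal effect; plate controls were no enzyme wells and a reference inhibitor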
CBFb-RUNX1 inh: qHTS Assay for Compounds Blocking the Interaction Between CBF-beta and RUNX1 for the Treatment of Acute Myeloid Leukemia. Potency, µM (top dose mostly 59.8 µM), inactives show at the top dose activity, negative = inhibition, most hits filed as inhibitors. 230,000 tested, under 10 active. AID 1477, 2009. AlphaScreen CBFb-His/RUNX1-biotin binding, biochemical; further: % of control where 0% means no effect
Target sequence (Q01196 whole entry, looked up): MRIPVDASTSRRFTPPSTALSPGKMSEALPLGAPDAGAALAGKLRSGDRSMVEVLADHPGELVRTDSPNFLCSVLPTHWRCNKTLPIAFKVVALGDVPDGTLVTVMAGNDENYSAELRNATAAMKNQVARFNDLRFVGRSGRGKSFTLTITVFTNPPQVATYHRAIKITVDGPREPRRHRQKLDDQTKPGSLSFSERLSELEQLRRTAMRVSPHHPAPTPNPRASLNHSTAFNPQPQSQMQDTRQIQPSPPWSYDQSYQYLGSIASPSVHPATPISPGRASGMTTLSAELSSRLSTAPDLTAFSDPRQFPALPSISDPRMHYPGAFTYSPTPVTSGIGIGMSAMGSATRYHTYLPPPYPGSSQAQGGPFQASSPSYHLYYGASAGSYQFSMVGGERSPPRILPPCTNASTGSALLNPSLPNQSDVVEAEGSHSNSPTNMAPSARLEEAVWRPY
Target sequence (Q13951 whole entry, looked up): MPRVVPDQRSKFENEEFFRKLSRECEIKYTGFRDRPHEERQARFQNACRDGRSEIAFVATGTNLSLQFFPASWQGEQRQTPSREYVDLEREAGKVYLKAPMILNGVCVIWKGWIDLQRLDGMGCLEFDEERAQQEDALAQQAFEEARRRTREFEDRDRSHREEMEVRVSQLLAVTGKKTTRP
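CBF-beta (His) and RUNX1 (biotin), 30 nM each; 20 min preassociation; + compound, 15 min; + beads 50 ng each (Ni, streptavidin), 90 min; RT; AlphaScreen read.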
Numbers without * were called inactive; ? = inconclusive; · = not tested or not shown; ! = not active in a repeat; [ ] = another dose, or the depositor's remark. Only some compounds are listed: those with a hit (about 11% of all), similar ones and a draw of the others. Unless noted, the call rests on the fitted dose curve; in most records, active means well fitted curve in the direction sought with a large enough effect; inconclusive means small, poorly fitted or top-dose-only effect, or another doubt; inactive means no such curve, though single readings can be large; an effect the other way counts as inactive or inconclusive.

SMILES | PNC inhibitor | HTT aggregate | HPGD inh | HTT cytoprotect | ALDH1A1 inh | CBFb-RUNX1 inh
CC(C)C1CC(CCN)(Cc2ccccc2)CCO1 (centres undefined) | · | 2%[9.22 µM] | · | -1%[10 µM] | -6% | -1%
CCOC(=O)C(CC)Sc1ncnc2nc[nH]c12 (centres undefined) | -100* | -1% | -8% | 5%[10 µM] | 1% | -3%
O=C(N/N=C/c1c(O)n(Cc2ccccc2)c(=O)c2ccccc12)c1cccnc1 | · | ? | · | -134% | 10µM* | -21%
c1cc2c(cc1C(N1CCNCC1)N1CCNCC1)OCO2 | · | · | -1% | -7%[10 µM] | 7%[13.5 µM] | ·
COc1ccc(NC(=O)c2cn(CCC#N)nc2-c2cccs2)cc1 | 8 | 15% | 5% | 17%[1.9 µM] | 10% | 3%
N#Cc1cccc(-c2nc(N3CCNCC3)c3ccccc3n2)c1 | · | · | -12% | -46% | -2% | ·
Cc1ccc(Cn2c(SCC(=O)NCC3CCCO3)nc3ccsc3c2=O)cc1 (centres undefined) | · | -23% | · | -10% | 20µM* | 9%
COC(=O)c1nn(-c2ccc(OC)cc2)c(=O)c2c(N)sc(C)c12 | 44 | -13% | -27% | · | 7.9µM* | -17%
O=Cc1ccc(-c2nc3ccccc3s2)o1 | · | · | · | · | ? | 8%
CC12CCC(C(=O)Nc3nc4ccc(Br)cc4s3)(OC1=O)C2(C)C (centres undefined) | · | ? | · | -148% | -4% | 0%
O=C(C1CCC(CNc2c(N3CCCCC3)c(=O)c2=O)CC1)N1CCCCC1 (centres undefined) | -23 | 8% | 0.4µM* | 1% | -1% | 2%
Cc1ccccc1CS(=O)(=O)c1ccc(C(=O)N2CCC(C)CC2)cc1[N+](=O)[O-] | · | -14% | · | -8% | -3% | 2%
CCCN1C(=O)C(O)(C2COC(C)(C)CC2=O)c2ccccc21 (centres undefined) | · | 1%[9.22 µM] | · | 14%[10 µM] | 0.35µM* | 7%
CC1=C(C(=O)Nc2ccccc2C(F)(F)F)C(c2ccc(C)s2)NC(=S)N1 (centres undefined) | · | 2% | · | 1% | 0.63µM* | 3%
CCOc1ccc(NC(=S)NCCCc2ccccc2)cc1 | · | -14%[9.22 µM] | · | -13%[10 µM] | -7% | -8%
CCCCNC(=S)N/N=C1\C(=O)c2cccc3cccc1c23 | 21 | 5% | -6% | -2%[10 µM] | 13µM* | 2%
Cc1ccc(N=Cc2cccc(O)c2O)c(C)c1 | ? | -31% | 3.2µM* | -81% | ? | ?
CN1CCN(c2nc3c(c(=O)n(C)c(=O)n3C)n2C)CC1 | · | · | -7% | -2%[10 µM] | -7%[13.5 µM] | ·
COc1ccc(CSc2nncn2C)cc1[N+](=O)[O-] | 27 | -4% | -11% | 1%[10 µM] | 20µM* | -22%
Cc1oc(=O)c(NC(=O)c2ccccc2)cc1C(N)=O | · | -6% | · | · | -17% | -2%
C=CCNC(=O)c1ccc(C2SCC(=O)N2Cc2ccco2)cc1 (centres undefined) | · | -24% | · | -40% | ? | -10%
O=c1[nH]c(CSc2nc(-c3ccc(F)cc3)cs2)nc2ccccc12 | -116* | 4% | -3% | 16%[10 µM] | 13% | -6%
OCCOCCn1c2ccccc2c2ccccc21 | -139* | 5% | -14% | 13%[0.074 µM] | 2% | -2%
COc1ccc(C2OC(=O)Cc3cc(OC)c(OC)cc32)cc1 (centres undefined) | · | 11%[9.22 µM] | · | 11%[10 µM] | 7% | 8%
N#CCc1c(C#N)c(N)nc(Nc2ccccc2)c1C#N | · | 10%[9.22 µM] | · | 7%[10 µM] | · | 6%
SMILES | PNC inhibitor | HTT aggregate | HPGD inh | HTT cytoprotect | ALDH1A1 inh | CBFb-RUNX1 inh
S=C(c1ccc(-c2cc(Cl)ccc2Cl)o1)N1CCOCC1 | 60 | -14% | 28µM* | 4%[1.9 µM] | 22µM* | ?
Clc1ccc(OCc2nn3c(C4CCCCC4)nnc3s2)cc1 | -16 | -22% | 20µM* | -16%[0.074 µM] | 18µM* | -1%
CCCCc1ccc(-c2nc(-c3ccncc3)no2)cc1 | 30 | 7% | -12% | -10%[10 µM] | 6.3µM* | 7%
O=C(NC1CCCCC1)C(c1cccnc1)N(CCc1ccccc1)C(=O)Cc1cccs1 (centres undefined) | -12 | 11% | -4% | -9%[1.9 µM] | 15% | -1%
O=C(Cn1c(Cc2ccccc2)nc2ccccc21)NCc1ccc2c(c1)OCO2 | -25 | -1% | -4% | -2%[1.9 µM] | 16µM* | 3%
COc1ccc(NS(=O)(=O)c2ccc3oc4ccccc4c3c2)cn1 | -14 | ? | 22µM* | -2% | 8.9µM* | 3%
COCCn1nnnc1CN(CCc1ccc(OC)c(OC)c1)Cc1cc2ccc(C)cc2[nH]c1=O | 19 | 12% | -14% | -28%[10 µM] | 11µM* | -15%
CC1=C(C(=O)OCc2ccccc2)C(c2ccccc2)NC(=O)N1CCCCCC(=O)O (centres undefined) | -80* | 13% | -10% | -15% | 0% | -5%[2.36 µM]
CC(=O)Nc1sc2c(c1C#N)CCC(C)C2 (centres undefined) | · | -11%[9.22 µM] | · | -18%[10 µM] | -7% | 4%
CCCOc1ccc(N2C(=O)CC(N3CCOCC3)C2=O)cc1 (centres undefined) | ? | 16% | -7% | -14% | 25µM* | 1%
O=C(Nc1ccc2c(c1)OCCO2)N1CCN(c2ccc(F)cc2)CC1 | -112* | -9% | -7% | -1%[10 µM] | 2% | 3%
CC(=O)O[C@@]12CO[C@@H]1C[C@H](O)[C@@]1(C)C(=O)[C@H](O)C3=C(C)[C@@H](OC(=O)C(O)[C@@H](NC(=O)OC(C)(C)C)c4ccccc4)C[C@@](O)([C@@H](OC(=O)c4ccccc4)[C@H]21)C3(C)C (some centres undefined) | · | 1% | · | -59% | · | ·
CCSc1nnc2n(N)c(=O)c3ccccc3n12 | 86 | -4% | 0% | 21% | 8% | 0%
CCCc1c(OCCCOc2ccc(OCC(=O)O)cc2)ccc(CC=O)c1O | · | · | -4% | -2% | 0% | 9%[21.7 µM]
COc1ccc(N=Cc2[nH]c3ccccc3c2O)cc1 | · | 5% | · | -28% | 13µM* | -6%
